# Laboratory results from PubChem BioAssay (NCI).
# Compounds without any hit were thinned out: in the full panel of roughly 83,000, 20% have a hit.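 Growth was measured after 48 h exposure to one concentration of compound in 96-well plates. Values under 10 count as active.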 A number with no mark means an inactive call. Activity calls are given as the source filed them.
# Experiments:
# Test in all cases: NCI-60 one-dose screen, 48 h (100 = growth as untreated, 0 = no growth, -100 = all killed)
# HCT-15 colon = settings: 10 µM unless noted
# HT29 colon = settings: 10 µM unless noted
# SNB-75 CNS = settings: 10 µM unless noted
# SNB-19 CNS = settings: 10 µM unless noted
# U251 CNS = settings: 10 µM unless noted
# PC-3 prostate = settings: 10 µM unless noted
# UACC-62 melanoma = settings: 10 µM unless noted
# LOX IMVI melanoma = settings: 10 µM
# SK-MEL-28 melanoma = settings: 10 µM unless noted
# SK-MEL-2 melanoma = settings: 10 µM unless noted
# EKVX NSCLC = settings: 10 µM unless noted
# SN12C renal = settings: 10 µM unless noted
# UO-31 renal = settings: 10 µM unless noted
# TK-10 renal = settings: 10 µM unless noted
# ACHN renal = settings: 10 µM unless noted
# CAKI-1 renal = settings: 10 µM unless noted
# A498 renal = settings: 10 µM unless noted
# CCRF-CEM leukemia = settings: 10 µM unless noted
# SK-MEL-5 melanoma = settings: 10 µM unless noted
# MOLT-4 leukemia = settings: 10 µM unless noted
SMILES,growth (HCT-15 colon),growth (HT29 colon),growth (SNB-75 CNS),growth (SNB-19 CNS),growth (U251 CNS),growth (PC-3 prostate),growth (UACC-62 melanoma),growth (LOX IMVI melanoma),growth (SK-MEL-28 melanoma),growth (SK-MEL-2 melanoma),growth (EKVX NSCLC),growth (SN12C renal),growth (UO-31 renal),growth (TK-10 renal) [%],growth (ACHN renal),growth (CAKI-1 renal),growth (A498 renal) [%],growth (CCRF-CEM leukemia),growth (SK-MEL-5 melanoma),growth (MOLT-4 leukemia) [%]
COc1cc(OC)cc(C(=O)Nc2cccc(-c3cn(-c4ccc(S(N)(=O)=O)cc4)nn3)c2)c1,92.2%,114%,51.7%,17.8%,32.2%,91.4%,80.4%,69.3%,81.1%,92.6%,78.8%,70%,96.3%,94.8,88.5%,60.8%,116,105%,–,–
COc1ccccc1/C=C/C(=O)c1ccc(OC)c(S(N)(=O)=O)c1,7.53% (active),18.7%,8.99% (active),27.3%,5.14% (active),48.5%,44.4%,1.03% (active),38.7%,78.4%,23.2%,15.5%,24.7%,41.5,21.4%,20.9%,105,6.32% (active),–,–
COc1ccc(-c2nnc3ccc(N/N=C/c4ccc(O)cc4)nn23)cc1,26.7%,87.4%,53.6%,67.5%,67.6%,40.5%,58.8%,-54.8% (active),69.1%,73.2%,37.8%,42.3%,30.3%,38.9,43.5%,21.5%,91.9,14.1%,–,–
C[C@H]1CN(C(=O)c2ccc3c(NNC(=O)c4ccncn4)nc4cc(F)c(F)cc4n23)CCN1,28.4%,36.6%,65.3%,30.1%,15.5%,38.7%,6.69% (active),12.4%,31.1%,53.4%,15.7%,24.1%,13.6%,36.8,8.98% (active),15.2%,50.3,10.9%,–,–
CC(=O)Nc1cccc(Nc2nccc(N[C@@H](C)c3ccccc3)n2)c1,7.75% (active),2.53% (active),7.86% (active),25.6%,24.4%,30.5%,–,–,49.4%,41.5%,16.6%,15.4%,25.9%,29.1,12.7%,29%,68,24.9%,-31% (active),20.5
C/C(=N\Nc1ccc(S(N)(=O)=O)cc1)c1ccc(N=Nc2c(Nc3ccccc3)[nH][nH]c2=O)cc1,36.7%,4.54% (active),21%,-5.15% (active),-46.7% (active),20%,-40.7% (active),-41.2% (active),-54.1% (active),-51.9% (active),62.5%,-12.9% (active),86.1%,71.9,42.4%,77.1%,35.2,3.59% (active),–,–
COc1cc(-c2cc(-c3cccc(OCC(=O)O)c3)[nH]c(=O)c2C#N)cc(OC)c1OC,100%,112%,116%,92.3%,113%,97.6%,–,–,102%,132%,91.8%,102%,81.8%,102,97%,82.2%,101,93.7%,99.7%,85.9
COc1ccc(C(=O)/C=C/c2cccc(Cl)c2Cl)cc1S(N)(=O)=O,-69.4% (active),-6.28% (active),15.2%,6.23% (active),-96.3% (active),5% (active),33%,-78.9% (active),-19.1% (active),74.4%,0.538% (active),-2.06% (active),-81.3% (active),–,-82.4% (active),-5.88% (active),94.9,0.527% (active),–,–
NS(=O)(=O)c1ccc(-n2cc(-c3cccc(NC(=O)c4cc(Cl)cc(Cl)c4)c3)nn2)cc1,94.7%,32.1%,86.2%,68.6%,-45.9% (active),69.7%,69.6%,2.52% (active),45.3%,96.7%,88.8%,88%,115%,114,95.8%,94.2%,135,56.7%,–,–
